In article PMC5540273 (PLoS ONE, 2017):

The molecules below were run on T1, MST2. Details: concentration: 1 μM, replicates: in singlicate; n = 1.
T1 construct: gene STK3
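Note: KINOMEscan kinase panel screen.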

| Compound | %Inh [%] |
| --- | --- |
| N#CC1(c2cccc(C(=O)Nc3cccc(Oc4ccc5nc(NC(=O)C6CC6)sc5n4)c3)c2)CC1 | 8 |
| O=C(Nc1n[nH]c2nc(-c3ccccc3)ccc12)C1CC1 [SB-708999] | 0 |
| CC(C)c1nc(-c2cccc(NS(=O)(=O)c3c(F)cccc3F)c2)c(-c2ccnc(Nc3ccc(N4CCOCC4)nc3)n2)s1.Cl [GSK1723980] | 0 |
| Cl.Cl.NCC(NC(=O)c1cc(-c2cccnc2)c(-c2ccnc3[nH]ccc23)s1)c1ccccc1 (stereo not shown) [GSK1323434] | 8 |
| COC(=O)Nc1nc2cc(Oc3ccc(NC(=O)Nc4cccc(SC)c4)cc3)ccc2[nH]1.Cl [GW697999] | 0 |
| O=C(Nc1n[nH]c2nc(-c3ccccc3O)ccc12)C1CC1 [SB-711880] | 16 |
| O=C(Nc1n[nH]c2cc(-c3cccs3)ccc12)C1CC1 [SB-731284] | 0 |
| O=C(Nc1c(F)cccc1F)c1cc(C(=O)c2ccccc2F)c[nH]1 [GSK1326180] | 0 |
| Cc1ccc(Nc2ccnc(Nc3ccc(C)c(F)c3)n2)cc1O.Cl [GW582868] | 9 |
| COc1cccc(-c2nc(-c3ccccc3)[nH]c2-c2ccncc2)c1 [SB-610250] | 0 |
| CCn1cnc2c(NCc3ccccc3)ncnc21 [SKF-96418] | 14 |
| Cl.Cl.NC(CNC(=O)c1cc(Br)c(-c2ccnc3[nH]ccc23)s1)c1ccccc1 (stereo not shown) [GSK1322949] | 26 |
| CN(c1ccc(F)c(NC(=O)c2cccc(OC(C)(C)C#N)c2Cl)c1)c1ccc2nc(NC(=O)C3CC3)sc2n1 | 0 |
| Fc1cc(Cl)ccc1Nc1ccnc2cc(-c3ccc(CN4CCOCC4)o3)ccc12 [GW560109] | 0 |
| COc1cc(Nc2ccnc3cc(-c4ccncc4)ccc23)cc(OC)c1OC.Cl [GW494610] | 0 |
| Cc1ccc(O)cc1Nc1ccnc2cc(-c3ccc(CN4CCCCC4)o3)ccc12 [GW557777] | 0 |
| Nc1ncc(-c2ccc3nccc(-c4ccncc4)c3c2)cc1S(=O)(=O)N1CCCCC1 [GSK1693850] | 25 |
| COc1ccc(C)c(Nc2ccnc(Nc3ccc(-c4cnc[nH]4)cc3)n2)c1.Cl [GW784041] | 38 |
| Fc1cc(Cl)ccc1Nc1ccnc2cc(-c3ccc(CN4CCSCC4)o3)ccc12 [GW560106] | 0 |

| Compound | %Inh [%] |
| --- | --- |
| Cc1ccc(NC(=O)c2ccnc(N3CCCCC3)c2)cc1-c1ccc(C(=O)NCC2CC2)cc1 [GW775610] | 32 |
| CCOc1nccc(-c2c(-c3ccc(F)cc3)ncn2C2CCNCC2)n1 [SB-249175] | 0 |
| O=C(O)C(F)(F)F.O=c1[nH]ccc2nc(N[C@@H]3CCNC3)nc(Nc3ccc4c(c3)S(=O)(=O)CC4)c12 [GSK2181306] | 80 |
| c1ccc(Oc2ccc(Nc3ccnc4cc(-c5ccc(CN6CCCCC6)o5)ccc34)cc2)nc1 [GW567143] | 0 |
| Cc1ccc(C)c(NC(=O)Nc2ccc(C)c(-c3ccc(C(=O)Nc4ccncc4)cc3)c2)c1 [GSK1398473] | 34 |
| Cn1cc(-c2cnc(N)c3c(-c4ccc5c(c4)CCN5C(=O)Cc4ccccc4)csc23)cn1 [GSK2593074] | 100 |
| O=C(O)C(F)(F)F.O=c1[nH]ccc2nc(N[C@@H]3CCNC3)nc(Nc3cc(Cl)cc(Cl)c3)c12 [GSK2188764] | 80 |
| Cl.O=C(Nc1ccc(Oc2ccc3[nH]c(NC(=O)c4ccco4)nc3c2)cc1)Nc1cc(C(F)(F)F)ccc1F [GW683134] | 0 |
| Cc1cccc(Nc2nc(NCCN)ncc2C(N)=O)c1 [GSK1292139] | 38 |
| CC(C)NCC(Cc1ccccc1)NC(=O)c1cc(Br)c(-c2ccnc3[nH]ccc23)s1.Cl.Cl (stereo not shown) [GSK1383281] | 0 |
| Nc1cccc(-c2ccc3c(N)n[nH]c3c2)c1 [GSK2193613] | 17 |
| COc1cc(Nc2nccc(N3CCC(NS(=O)(=O)c4ccc(NC(C)=O)cc4)CC3)n2)cc(OC)c1OC [GSK1379825] | 19 |
| Cc1nn2c(=O)cc(N3CCO[C@H](C)C3)nc2n1Cc1cccc(Cl)c1Cl [GSK2373693] | 0 |
| CN1CCN(Cc2ccc(NC(=O)Nc3ccc(N(C)c4ccnc(Nc5ccc(CS(C)(=O)=O)cc5)n4)cc3)cc2)CC1.Cl [GW827654] | 99 |
| COC(=O)Nc1nc2ccc(Oc3ccc(CC(=O)Nc4cc(C(F)(F)F)ccc4F)cc3)cc2[nH]1 [GW680903] | 0 |
| COc1ccc(C2=C(Nc3cccc(O)c3)C(=O)NC2=O)cc1 [SB-390766] | 100 |
| CN(C)c1ncnc2nc[nH]c12 [SKF-31736] | 0 |
| Cc1cc(-c2ccnc(Nc3cccc(C#N)c3)n2)cc(C)c1O [GSK1440913] | 9 |
